Among the test systems are NCI-H23 lung; NCI-H226 lung; NCI-H322M lung; HOP-62 NSCLC; NCI-H460 lung; HOP-92 NSCLC; NCI-H522 lung; A549/ATCC NSCLC; 786-0 renal; COLO 205 colon; DU-145 prostate; K-562 leukemia; MALME-3M melanoma; MDA-MB-231 breast; RXF 393 renal; SF-268 CNS; SF-295 CNS; SF-539 CNS; UACC-257 melanoma; M14 melanoma.
Experiment in all cases: NCI-60 one-dose screen, 48 h (100 = growth as untreated, 0 = no growth, -100 = all killed)
Settings in all cases: 10 µM unless noted

This is part of a sample that, as a whole, favours compounds with a hit. Of some 83,000 tested, about 20% had one in any assay.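 Method: cells in 96-well plates; compound added at one concentration; 48 h incubation; percent growth measured; values under 10 scored active.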 A number with no mark means an inactive call. Activity calls are given as the source filed them.

As for `Cc1cc(C2(c3cc(C)c(O)cc3C)OS(=O)(=O)c3ccccc32)c(C)cc1O`, the growth was 106% with NCI-H23 lung; 106% in the assay on NCI-H226 lung; 101% in the assay on NCI-H322M lung; 92.2% in the assay on HOP-62 NSCLC; 108% in the assay with NCI-H460 lung; 81.7% in the assay on HOP-92 NSCLC. Besides, the growth in the assay with NCI-H522 lung was 92.2%; in the assay with A549/ATCC NSCLC, 97.2%; in the assay with 786-0 renal, 109%; in the assay with COLO 205 colon, 111%; in the assay on DU-145 prostate, 119%; in the assay on K-562 leukemia, 102%. Also, the growth with MALME-3M melanoma is 122%; with MDA-MB-231 breast it was 100%; in the assay with RXF 393 renal, 114%; in the assay with SF-268 CNS, 103%; in the assay on SF-295 CNS, 107%; in the assay with SF-539 CNS, 105%. Further, the values for the growth in the assay on UACC-257 melanoma and with M14 melanoma were 87.7% and 108%, respectively.
For the molecule `COc1cccc(-c2cc3c(O)cc(C#N)cc3[nH]2)c1`, the growth is 92.5% in the assay on NCI-H23 lung; 101% with NCI-H226 lung; 85.4% in the assay with NCI-H322M lung; 108% in the assay with HOP-62 NSCLC; 96.9% with NCI-H460 lung; 113% in the assay on HOP-92 NSCLC. The growth was 80.2% in the assay on NCI-H522 lung; 94.6% in the assay with A549/ATCC NSCLC; 90.5% in the assay on 786-0 renal; 115% with COLO 205 colon; 101% in the assay with DU-145 prostate; 82.5% in the assay with K-562 leukemia. The growth with MALME-3M melanoma was 100%; in the assay on MDA-MB-231 breast it was 73%; in the assay on RXF 393 renal it was 112%; in the assay on SF-268 CNS, 98.9%; in the assay with SF-295 CNS it was 90.6%; with SF-539 CNS, 85.5%. Also, the figures for the growth in the assay on UACC-257 melanoma and in the assay with M14 melanoma were 86.9% and 86.6%, respectively.
In the case of `CCC1=CCC[C@@]2(C)CCC[C@@]3(C)CCCC(C)(C)[C@]1([O-])[O+]32`, the growth is 99.7% in the assay on NCI-H23 lung; 102% in the assay on NCI-H226 lung; 116% with NCI-H322M lung; 104% in the assay on HOP-62 NSCLC; 109% with NCI-H460 lung; 87.8% in the assay with HOP-92 NSCLC. The growth in the assay on NCI-H522 lung was 93.9%; in the assay with A549/ATCC NSCLC, 103%; in the assay on 786-0 renal it was 97.9%; in the assay on COLO 205 colon, 112%; with DU-145 prostate it was 105%; with K-562 leukemia it was 101%. The growth with MALME-3M melanoma is 107%; in the assay on MDA-MB-231 breast, 121%; in the assay with RXF 393 renal, 111%; in the assay on SF-268 CNS, 107%; with SF-295 CNS, 99.7%; in the assay with SF-539 CNS it was 103%. The growth was 105% in the assay with UACC-257 melanoma and 101% in the assay on M14 melanoma.
As for `COc1ccc(C(=O)c2cc(OC)c3c(c2)OCO3)cc1O`, the growth in the assay with NCI-H23 lung is 30.4%; with NCI-H226 lung it was 66.9%; in the assay with NCI-H322M lung, 51.4%; in the assay with HOP-62 NSCLC it was 35.5%; in the assay on NCI-H460 lung it was 8.5% (active); in the assay on HOP-92 NSCLC, 44.1%. Also, the growth is -7.3% (active) in the assay with NCI-H522 lung; 24.5% in the assay on A549/ATCC NSCLC; 44% in the assay on 786-0 renal; 84.9% in the assay with COLO 205 colon; -2.4% (active) with DU-145 prostate; 14.8% with K-562 leukemia. The growth in the assay on MALME-3M melanoma was 50.7%; in the assay on MDA-MB-231 breast, 16.4%; in the assay with RXF 393 renal, -4.75% (active); with SF-268 CNS it was 27.6%; in the assay on SF-295 CNS, 15.5%; in the assay on SF-539 CNS, 6.91% (active). For the same molecule, the growth in the assay on UACC-257 melanoma is 65.6%; in the assay with M14 melanoma, 14.2%.
As for `O=C(O)c1cn(C2CC2)c2cc(N3CCN(C(=O)/C=C/c4ccc(Cl)cc4)CC3)c(F)cc2c1=O`, the growth was 86.8% with NCI-H23 lung; 91.5% with NCI-H226 lung; 71.5% in the assay on NCI-H322M lung; 80.8% in the assay with HOP-62 NSCLC; 58.7% in the assay with NCI-H460 lung; 57.4% with HOP-92 NSCLC. Also, the growth is 75.1% with NCI-H522 lung; 77.4% in the assay with A549/ATCC NSCLC; 76.4% with 786-0 renal; 98.9% in the assay on COLO 205 colon; 84.4% in the assay on DU-145 prostate; 74.2% with K-562 leukemia. The growth was 84.6% in the assay with MALME-3M melanoma; 68.1% in the assay with MDA-MB-231 breast; 72% in the assay on RXF 393 renal; 62.4% with SF-268 CNS; 80.7% in the assay on SF-295 CNS; 72.2% with SF-539 CNS. Moreover, the growth with UACC-257 melanoma is 81.9%; in the assay with M14 melanoma, 82.8%.
Regarding `COc1ccc(Nc2[nH]n3c(=O)cc(-c4ccccc4)nc3c2C(=O)Nc2ccc(C)cc2)c(OC)c1`, the growth in the assay with NCI-H23 lung is 88.7%; with NCI-H226 lung, 87.4%; in the assay on NCI-H322M lung it was 81.5%; in the assay with HOP-62 NSCLC it was 80.3%; in the assay on NCI-H460 lung, 111%; in the assay on HOP-92 NSCLC it was 68.9%. In addition, the growth is 78.2% with NCI-H522 lung; 88.7% with A549/ATCC NSCLC; 92.7% with 786-0 renal; 98% with COLO 205 colon; 118% in the assay with DU-145 prostate; 68.4% with K-562 leukemia. Further, the growth in the assay with MALME-3M melanoma is 91.6%; in the assay with MDA-MB-231 breast, 86.2%; with RXF 393 renal, 92.1%; with SF-268 CNS, 96.2%; in the assay with SF-295 CNS, 95.7%; with SF-539 CNS, 81%. The growth was 85.4% in the assay on UACC-257 melanoma and 95.6% in the assay with M14 melanoma.
`C=C[C@@H]1C[C@@H]2Cc3cc(Cl)ccc3N1O2`: the growth with NCI-H23 lung was 101%; in the assay with NCI-H226 lung it was 88.9%; in the assay with NCI-H322M lung, 130%; in the assay with HOP-62 NSCLC, 94.8%; with NCI-H460 lung it was 97.5%; with HOP-92 NSCLC, 67%. Also, the growth in the assay with NCI-H522 lung is 92.7%; in the assay on A549/ATCC NSCLC, 100%; in the assay on 786-0 renal, 102%; in the assay on COLO 205 colon, 94.3%; in the assay on DU-145 prostate, 111%; with K-562 leukemia, 95.4%. Also, the growth is 88% with MALME-3M melanoma; 99.3% with MDA-MB-231 breast; 104% with RXF 393 renal; 106% in the assay on SF-268 CNS; 100% with SF-295 CNS; 105% in the assay on SF-539 CNS. Moreover, the growth in the assay on UACC-257 melanoma is 99.2%; in the assay with M14 melanoma it was 97.9%.
With `CCN(CC)CCC(CNc1c2ccc(Cl)cc2nc2ccc(OC)cc12)c1ccccc1` (stereo not given), the growth with NCI-H23 lung was 34.1%; in the assay on NCI-H226 lung, 13.9%; with NCI-H322M lung, 17.5%; in the assay with HOP-62 NSCLC, -49.8% (active); with NCI-H460 lung it was -39.6% (active); with HOP-92 NSCLC, -1.53% (active). For the same molecule, the growth with NCI-H522 lung is -81% (active); in the assay with A549/ATCC NSCLC, -62.4% (active); in the assay with 786-0 renal it was -85% (active); in the assay with COLO 205 colon, -91.9% (active); in the assay on DU-145 prostate, -23.3% (active); in the assay with K-562 leukemia it was -21.8% (active). Also, the growth is -85.1% (active) with MALME-3M melanoma; -46.1% (active) in the assay with MDA-MB-231 breast; -97.7% (active) in the assay with RXF 393 renal; 8.46% (active) in the assay with SF-268 CNS; -33.2% (active) with SF-295 CNS; -79.6% (active) with SF-539 CNS. Besides, the growth with UACC-257 melanoma is -91.1% (active); in the assay with M14 melanoma, -87.9% (active).

The values are drawn from PubChem BioAssay (NCI).
